Reference: PubChem BioAssay AID1159580 (chemical genetic matrix, 2015)
The whole screen tested about 5,500 compounds, of which about 2,000 (36%) were called active. Another 18% or so got no clear call; they are omitted. Cut-off read from the data, not from the text of the source: active = normalized growth mostly below about 0.91 (no sharp cut-off); inconclusive = no clear call, values can overlap the other calls; inactive = mostly above about 0.92. Some of the results follow.

Assay: chemical genetic growth profiling, strain panel (AID 1159580);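 note: tested at 20 µM; growth read once vehicle control cultures reached saturation at 30 °C; 1 = growth at the plate median or of vehicle wells; lower values mean less growth of the strain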
Conditions: S. cerevisiae deletion strains, growth OD

Measured: normalized growth

O=C(O)CSCc1ccccc1
inactive: locus YAL013W, strain DEP1, stronger effect = lower value 1.01 | locus YBR229C, strain ROT2, stronger effect = lower value 1 | locus YCL061C, strain MRC1, stronger effect = lower value 0.991 | locus YDL101C, strain DUN1, stronger effect = lower value 1.02 | locus YDL134C, strain PPH21, stronger effect = lower value 0.986 | locus YDR150W, strain NUM1, stronger effect = lower value 0.98 | locus YEL061C, strain CIN8, stronger effect = lower value 1.01 | locus YGR078C, strain PAC10, stronger effect = lower value 0.976 | locus YHR030C, strain SLT2, stronger effect = lower value 1.07 | locus YHR087W, strain rtc3, stronger effect = lower value 0.99 | locus YJR043C, strain POL32, stronger effect = lower value 1.03 | locus YJR075W, strain HOC1, stronger effect = lower value 0.971 | locus YLR039C, strain RIC1, stronger effect = lower value 1.07 | locus YLR058C, strain SHM2 (second series), stronger effect = lower value 0.993 | locus YLR085C, strain ARP6, stronger effect = lower value 1.03 | locus YLR262C, strain YPT6, stronger effect = lower value 1.04 | locus YML094W, strain GIM5, stronger effect = lower value 1.03 | locus YMR219W, strain ESC1, stronger effect = lower value 0.997 | locus YMR263W, strain SAP30, stronger effect = lower value 1 | locus YNL128W, strain TEP1, stronger effect = lower value 0.986 | locus YNL153C, strain GIM3, stronger effect = lower value 0.997 | locus YNL298W, strain CLA4 (second series), stronger effect = lower value 1.05 | locus YNL322C, strain KRE1, stronger effect = lower value 0.991 | locus YNR030W, strain Alg12, stronger effect = lower value 1.02 | locus YPL055C, strain LGE1, stronger effect = lower value 0.958 | locus YPL241C, strain CIN2, stronger effect = lower value 1 | locus YPR135W, strain CTF4, stronger effect = lower value 0.976
